Assay results from PubChem BioAssay AID1917 (Vanderbilt High Throughput Screening Facility, 2009).
Among all 3,000 compounds or so, about 1,600 (53%) were called active. Roughly 10% stayed inconclusive and do not appear here. The set was probably picked from earlier hits. Not all results are given here. Unmarked numbers belong to inactive results.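 The calls were made as follows: active = Flux at 10 µM at least 3 SD below or above vehicle control mean in one or both replicates; inconclusive = no clear call, values can overlap the other calls; inactive = the rest.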

What follows are compounds tested against ATP-sensitive inward rectifier potassium channel 1 (Homo sapiens) (UniProt P48048) (assay: ROMK channel modulator hit retest, confirmation, cell-based, thallium flux, duplicate, resupplied hits (AID 1917)). Conditions: fluorescence ratio, at 10 µM, hits give low values.
Chain of ATP-sensitive inward rectifier potassium channel 1 (Homo sapiens) (P48048 whole entry, looked up): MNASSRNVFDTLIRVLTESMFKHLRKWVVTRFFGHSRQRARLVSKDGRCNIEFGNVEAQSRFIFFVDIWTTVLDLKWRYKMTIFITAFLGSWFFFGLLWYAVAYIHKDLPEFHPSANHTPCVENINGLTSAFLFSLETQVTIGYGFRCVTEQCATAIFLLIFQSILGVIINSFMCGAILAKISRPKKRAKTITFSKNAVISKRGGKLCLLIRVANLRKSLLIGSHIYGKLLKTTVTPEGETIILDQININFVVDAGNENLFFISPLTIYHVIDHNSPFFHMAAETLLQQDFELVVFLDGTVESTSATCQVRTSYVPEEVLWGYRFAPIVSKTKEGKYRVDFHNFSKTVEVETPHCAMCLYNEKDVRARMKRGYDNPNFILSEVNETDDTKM

Row | SMILES | normalized thallium flux (F/F0 slope)
1 | Cc1nc2ccccn2c1P(=S)(N1CCCCC1)N1CCCCC1 | 0.0668 (active)
2 | CCCCCCCCCCCCn1ccc(=N)cc1 | 0.0386 (active)
3 | Clc1ccc2nc3c(c(-c4ccccc4)c2c1)CNCC3 | 0.0588 (active)
4 | NC(=O)Nc1cccc(C(F)(F)F)c1 | 0.0825
5 | CC1(C)Cc2c(C#N)c(N3CCNCC3)nc(-c3ccco3)c2CS1 | 0.0568 (active)
6 | Cc1cc(C=C2C(=O)NC(=O)NC2=O)c(C)n1-c1ccncc1 | 0.0636 (active)
7 | N#Cc1ccc(Cn2cc(C(=O)c3ccco3)c3ccccc32)cc1 | 0.0753
8 | COc1ccccc1N=Nc1c(O)[nH]c(=S)[nH]c1=O | 0.0657 (active)
